The campaign covered roughly 400,000 compounds. About 13,000 (3.2%) were called active. Where a call stands in place of a potency, no number is given. Another 18% or so got no clear call; they are omitted. Calls come from the whole dose curve; as a rule, active = well fitted cell-killing curve with a large enough effect; inconclusive = small, poorly fitted or top-dose-only effect, or effect the other way; inactive = flat fitted curve, though single readings scatter. The sample as a whole holds a higher share of actives than the screen did.
Test: qHTS assay for MDR1-selective chemotherapeutics: Primary screen using the drug-selected MDR subline cells KB-V1; note: nearly all actives have a fitted effect of over 60% in size
Conditions: KB-V1 MDR cells viability, CellTiter-Glo, 72 h; series mostly up to 46.1 µM
Method in brief: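 qHTS viability screen in drug-selected KB-V1 MDR cells: 72 h compound treatment at 37 degrees C, ATP luminescence end point.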
Potency is the fitted concentration of half-maximal effect.

Q: For CC(=O)c1c(Nc2ccccc2)sc(C(=O)c2ccccc2)c1C, which Potency is on record?
A: 3.66 µM (active)

Q: With CCOc1cc(/C=N/NC(=O)c2c(C)nc3ccc(Cl)cn23)ccc1O as the molecule, how does the Potency read?
A: inactive

Q: With CCc1nnc(NC(=O)c2ccco2)s1 as the molecule, how does the Potency read?
A: inactive

Q: With COCCNC(=O)C1CCCN(Cc2ccccc2Cl)CC1 (stereo not given) as the molecule, how does the Potency read?
A: inactive

Q: With CN(C(=O)COC(=O)CNC(=O)C12CC3CC(CC(C3)C1)C2)c1ccccc1 as the molecule, how does the Potency read?
A: inactive

Q: With COc1ccccc1CC1(C)C(=O)Nc2ccc(OC(F)(F)F)cc21 (stereo not given) as the molecule, how does the Potency read?
A: inactive

Q: For CCOC(=O)C1CCCN(S(=O)(=O)c2cc(-c3cc(C)no3)ccc2OC)C1 (stereo not given), which Potency is on record?
A: inactive

Q: For Cc1ccc(C(=O)N[C@H](C(=O)N2CCN(c3ncccn3)CC2)C(C)C)cc1, which Potency is on record?
A: inactive

Q: With O=S(=O)(c1cccs1)N1CCN(Cc2ccccc2)CC1 as the molecule, how does the Potency read?
A: 16.4 µM (active)

Q: Which Potency does the source give for O=C(c1cnn(-c2ccc(Cl)cc2)c1)c1ccccc1O here?
A: inactive

Q: For O=C1O/C(=C\c2ccc(O)cc2)C(O)=C1c1ccc(O)cc1, which Potency is on record?
A: inactive

Q: Which Potency does the source give for COc1cc(C(=O)NCCc2csc3nc(-c4ccccc4C)nn23)cc(OC)c1OC here?
A: inactive

Q: Which Potency does the source give for COC(=O)c1ccccc1N=NNc1ccc([N+](=O)[O-])cc1 here?
A: inactive

Q: For COc1ccc(F)cc1S(=O)(=O)NCC(c1ccc2c(c1)OCO2)N1CCN(C)CC1 (stereo not given), which Potency is on record?
A: inactive

Q: Which Potency does the source give for O=C(COc1cc(Cl)c(Cl)cc1Cl)NC(=O)NC1CCCC1 here?
A: inactive

Q: With O=C(/C=C/c1ccccc1)N/C(=C/c1ccccc1)C(=O)Nc1ccccc1O as the molecule, how does the Potency read?
A: 23.1 µM (active)

Q: With Cc1cc(C)cc(NS(=O)(=O)c2ccc3[nH]cc(C(=O)N4CCCCC4)c(=O)c3c2)c1 as the molecule, how does the Potency read?
A: inactive

Q: Which Potency does the source give for C[C@H](CO)N1C[C@H](C)[C@@H](CN(C)S(=O)(=O)c2ccc(Oc3ccccc3)cc2)OCc2cn(nn2)CCCC1=O here?
A: inactive

Q: For C=CCNc1ncnc2ccc(Br)cc12, which Potency is on record?
A: 20.6 µM (active)

Q: Which Potency does the source give for CCc1nc2c(OCC(N)=O)cccn2c1N(C)C(=O)c1ccc(OC)cc1 here?
A: inactive

Q: Which Potency does the source give for COc1ncnc2c1ncn2CCCNCCN1CCOCC1 here?
A: inactive

Q: Which Potency does the source give for Cc1ccc(OCC(=O)NNC(=S)NCc2ccccc2)cc1 here?
A: inactive

Q: For COc1cccc(NC(=O)CN(C)C(=O)/C=C/c2cc(OC)ccc2OC)c1, which Potency is on record?
A: 10.3 µM (active)

Q: For O=C(NC1CCCC1)C1c2ccccc2OCC(=O)N1CC(F)(F)F (stereo not given), which Potency is on record?
A: inactive

Q: For CC(NC(=O)CC1SC(N)=NC1=O)c1ccccc1 (stereo not given), which Potency is on record?
A: inactive

Q: Which Potency does the source give for Cc1cc(C)cc(NC(=O)Cn2nc(N3CCN(c4ccccc4)CC3)ccc2=O)c1 here?
A: inactive

Q: With COC(=O)N(C)C[C@@H]1OCc2cnnn2CCCC(=O)N([C@@H](C)CO)C[C@@H]1C as the molecule, how does the Potency read?
A: inactive

Q: For CCc1nc2c(=O)[nH]cnc2o1, which Potency is on record?
A: inactive

Q: With O=C(c1ccccc1)c1cc(-c2ccccn2)c(N2CCOCC2)s1 as the molecule, how does the Potency read?
A: 8.2 µM (active)

Q: For COc1ccc(NC(=O)C(c2ccncc2)n2c(=O)c(-c3cc4ccccc4[nH]3)nc3ccccc32)cc1 (stereo not given), which Potency is on record?
A: inactive

Q: With Cn1c(NCc2cccnc2)nc2cc(-c3ccc(F)cc3)sc2c1=O as the molecule, how does the Potency read?
A: inactive

Q: With O=C(CSc1ccc(-c2ccco2)nn1)NCc1ccc2c(c1)OCO2 as the molecule, how does the Potency read?
A: inactive

Q: For CC(C)S(=O)(=O)c1csc(NC(=O)Nc2ccc(Cl)cc2)c1Cl, which Potency is on record?
A: 20.6 µM (active)

Q: Which Potency does the source give for CS(=O)(=O)N(CC(=O)NCc1ccco1)c1ccc2c(c1)OCO2 here?
A: inactive

Q: Which Potency does the source give for Oc1cccc(/C=N/Nc2ccc(Cl)nn2)c1O here?
A: inactive

Q: With CN(C)CCCOc1ccc(-c2ccc3nccn3c2)cn1 as the molecule, how does the Potency read?
A: inactive

Q: For O=C(NCCCN1CCOCC1)C1CCCN(S(=O)(=O)N2CCCCC2)C1 (stereo not given), which Potency is on record?
A: inactive

Q: For COc1ccc(CCNC(=O)c2cc3sccc3n2C)cc1OC, which Potency is on record?
A: 20.6 µM (active)

Q: For CCOc1ccc(CCN2C(=S)N([C@@H](CC(C)C)CN3CCC[C@@H]3CN3C(=S)NC[C@@H]3Cc3ccc(O)cc3)C[C@@H]2CC(C)C)cc1, which Potency is on record?
A: inactive

Q: Which Potency does the source give for CCOC(=O)C1CCCN(C(=O)c2cccc3ccccc23)CC1 (stereo not given) here?
A: inactive

Q: With Cc1cccc(NC(=O)Nc2ccc(OCc3ccccc3)cc2)n1 as the molecule, how does the Potency read?
A: inactive

Q: With CCS(=O)(=O)Nc1cc(C(=O)OC)ccc1C(=O)OC as the molecule, how does the Potency read?
A: inactive

Q: With CC(=O)NCCn1c(SCC(=O)Nc2ccc(C)cc2)nc2ccccc2c1=O as the molecule, how does the Potency read?
A: inactive

Q: With Cc1cccc(N2CCN(C(=O)c3cnc(N4CCCC4)nc3C)CC2)c1C as the molecule, how does the Potency read?
A: inactive

Q: For COc1cccc(Cn2c(SCc3ccc(C(=O)N4CCC(C)CC4)cc3)nc3ccncc32)c1, which Potency is on record?
A: inactive

Q: For CCOc1ncccc1C(=O)Nc1ccc2c(c1)OCCO2, which Potency is on record?
A: inactive

Q: With CC1CCCCN1CC(=O)N1CCCc2c1c(=O)oc1ccc(OCc3ccccc3)cc21 (stereo not given) as the molecule, how does the Potency read?
A: inactive

Q: With COC(=O)[C@]12CCCCC=C1N(Cc1ccc3c(c1)OCO3)C(=O)[C@H](CC(=O)NCc1cccs1)C2 as the molecule, how does the Potency read?
A: inactive

Q: For COc1ccc(C(=O)NC2CC2)cc1OC1CCN(Cc2cnn(C)c2)CC1, which Potency is on record?
A: inactive

Q: Which Potency does the source give for O=C(OC/C=C/CSc1nnc(-c2cccc3ccccc23)o1)c1ccc(F)cc1 here?
A: inactive

From PubChem BioAssay AID1347076 (National Center for Advancing Translational Sciences (NCATS), 2019)
